This passage reports growth inhibition results from PubChem BioAssay (NCI).

This is part of a sample that, as a whole, favours compounds with a hit. Of some 79,000 tested, about 15% had one in any assay. Values without a mark were called inactive. The source made the active and inactive calls. Rule as the data show it: active = growth inhibition above about 70%; inactive = the rest.

Assay [1] is described as follows: NCI Yeast Anticancer Drug Screen. Data for the rad50 strain (AID 155).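 Also: 0% = growth of vehicle-only cultures of the same strain.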 Particulars: S. cerevisiae rad50 strain growth inhibition; at 50.0 µM; hits give high values. In outline:
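Genetically altered yeast (DNA repair pathway); compound treatment; growth inhibition vs vehicle ctrl.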

A short description of assay [2]: NCI Yeast Anticancer Drug Screen. Data for the mec2-1 strain (AID 157). The conditions noted are these: S. cerevisiae mec2-1 strain, at 50.0 µM, hits give high values. The procedure, abridged: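 Each compound was tested on mec2-1 yeast, a strain altered in DNA damage repair or cell cycle control. Growth inhibition is reported relative to vehicle.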
A short description of assay [3]: NCI Yeast Anticancer Drug Screen. Data for the sgs1 mgt1 strain (AID 161).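 Also: 0% = growth of cultures given vehicle only.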 Particulars: S. cerevisiae sgs1 mgt1 strain, at 50.0 µM, hits give high values. The procedure, abridged:
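Read-out: growth inhibition vs vehicle controls. Cells: mutant yeast strain deficient in DNA damage repair.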

Assay [4] is described as follows: NCI Yeast Anticancer Drug Screen. Data for the cln2 rad14 strain (AID 165).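 Also: 0% = growth equal to vehicle treated cultures.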 The conditions noted are these: S. cerevisiae cln2 rad14 strain, at 50.0 µM, hits give high values. In outline: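 Test compounds were added to cln2 rad14 yeast cultures; inhibition of growth was then determined by comparison with vehicle treatment.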
Assay [5] is described as follows: NCI Yeast Anticancer Drug Screen. Data for the bub3 strain (AID 167). The conditions noted are these: S. cerevisiae bub3 mutant strain, at 50.0 µM, hits give high values. The procedure, abridged:
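Yeast carrying a defined mutation is treated with each compound, and growth is compared with that of vehicle-exposed cells to give inhibition.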

The nature of assay [6]: NCI Yeast Anticancer Drug Screen. Data for the mlh1 rad18 strain (AID 175). The conditions noted are these: S. cerevisiae mlh1 rad18 strain growth inhibition; at 50.0 µM; hits give high values. In outline:
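Inhibition values reflect reduced growth of mutant yeast versus vehicle-treated controls following compound exposure; the mutations affect DNA damage repair.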

As to `Cc1cc(C)c(S(=O)(=O)c2cccs2)c(C)c1`, the growth inhibition is -7% in assay [1]; -10.2% in assay [2]; -8.25% in assay [3]; -6.45% in assay [4]; 5.25% in assay [5]; -2.8% in assay [6].
Take `OC1CN(c2ccccc2)CC(O)CN(c2ccccc2)C1` (stereo unspecified): the growth inhibition is -8.1% in assay [1]; 2.35% in assay [2]; 7.3% in assay [3]; -11.8% in assay [4]; -16.1% in assay [5]; 6.2% in assay [6].
As for `COc1cc2c[n+](C)c3ccccc3c2cc1OC`, the growth inhibition in assay [1] is 4.75%; in assay [2], 12%; in assay [3], -16.6%; in assay [4], -7.3%; in assay [5], -21.1%; in assay [6], -6.35%.
As for `CCOC(=O)c1cccc(N)c1`, the growth inhibition in assay [1] is -9.6%; in assay [2], -22.2%; in assay [3], -25%; in assay [4], -6.35%; in assay [5] it was -12.5%; in assay [6] it was -6.8%.
For the compound `CCOC(=O)NC(=S)NC(C)c1ccccc1` (stereo unspecified), the growth inhibition in assay [1] is -10.2%; in assay [2] it was 10.6%; in assay [3], 35.5%; in assay [4], -8.85%; in assay [5], 15%; in assay [6], 1.15%.
As for `C=C(C)C(=O)Nc1ccc2nn(-c3ccccc3O)nc2c1`, the growth inhibition in assay [1] is -24.9%; in assay [2], -25.4%; in assay [3], 1.75%; in assay [4], 8.15%; in assay [5], -14.2%; in assay [6], 5.3%.
Take `CC(=O)Nc1ccc(S(=O)(=O)N=S(c2ccccc2)c2ccccc2)cc1`: the growth inhibition was 14.7% in assay [1]; 3.05% in assay [2]; 8.45% in assay [3]; 10.8% in assay [4]; -7.2% in assay [5]; -0.25% in assay [6].
Regarding `CN(C)C=Nc1ccc([N+](=O)[O-])cc1`, the growth inhibition in assay [1] was -7.7%; in assay [2] it was -2.65%; in assay [3], -1.25%; in assay [4] it was -12.8%; in assay [5] it was -0.6%; in assay [6], -5.3%.
As for `CN(C)Cc1cc(C(=O)/C=C/c2c(F)cccc2Cl)cc(CN(C)C)c1O`, the growth inhibition in assay [1] is 1.7%; in assay [2], 21.4%; in assay [3], 2.35%; in assay [4] it was 1.05%; in assay [5], -13.8%; in assay [6], 7.35%.
Regarding `CC(C)(C)OC(=O)NC(CSCc1ccc(C(=O)c2ccccc2)cc1)C(=O)O` (stereo unspecified), the growth inhibition was -23.9% in assay [1]; -28.1% in assay [2]; -15.3% in assay [3]; 10.6% in assay [4]; -12.8% in assay [5]; -2.3% in assay [6].
For the compound `NC(=O)C1=CNCCC1`, the growth inhibition in assay [1] was -1.15%; in assay [2], -6.05%; in assay [3], -6.35%; in assay [4] it was 12.3%; in assay [5], 10.7%; in assay [6] it was 14.7%.
For the compound `OC1CCCCC1C1CCCCC1` (stereo unspecified), the growth inhibition in assay [1] is 28.9%; in assay [2], 4.45%; in assay [3] it was 15.2%; in assay [4], 22.3%; in assay [5], -4.4%; in assay [6] it was 26.7%.
On to `COc1ccc(/C(C#N)=C\c2ccc(N(C)C)cc2)cc1`, for which the growth inhibition was -4.8% in assay [1]; -13.1% in assay [2]; 3.1% in assay [3]; -21.2% in assay [4]; 10.2% in assay [5]; -14.3% in assay [6].
With `COCC12CC(CC1=O)C1C2ON2c3ccccc3C(=O)C12c1ccccc1` (stereo unspecified), the growth inhibition in assay [1] is 50.9%; in assay [2], -8.25%; in assay [3], 36.8%; in assay [4], 37.8%; in assay [5] it was 26.9%; in assay [6] it was 18.6%.
In the case of `O=C(O)C(Br)C(O)c1ccccc1` (stereo unspecified), the growth inhibition in assay [1] was -5.15%; in assay [2], -2.85%; in assay [3] it was 0.85%; in assay [4], 2.15%; in assay [5], 4.25%; in assay [6] it was -8.2%.
As for `CC(C)OCCCN(Cn1c(=S)sc2ccccc21)Cn1c(=S)sc2ccccc21`, the growth inhibition is 66.8% in assay [1]; 54.6% in assay [2]; 85.9% (active) in assay [3]; 42.8% in assay [4]; 39.2% in assay [5]; 55.6% in assay [6].
Take `C/C(=N\NC(=S)N1CCCC1)c1ccc[nH]1`: the growth inhibition in assay [1] is -6.55%; in assay [2], 3.05%; in assay [3], -0.05%; in assay [4] it was -11.6%; in assay [5], -7.75%; in assay [6] it was -2.3%.
Regarding `O=C1C2=Nc3ccccc3C(O)N2c2ccccc21` (stereo unspecified), the growth inhibition in assay [1] is 12.8%; in assay [2], 22.4%; in assay [3], 12%; in assay [4] it was 47.4%; in assay [5], 17.3%; in assay [6], 8.75%.
Regarding `CC1CCC2(CC1)NN=c1s/c(=C\c3ccc(O)cc3)c(=O)n1N2` (stereo unspecified), the growth inhibition was -9.3% in assay [1]; -1.7% in assay [2]; -21.9% in assay [3]; 8.55% in assay [4]; -21.2% in assay [5]; -19.9% in assay [6].
Turning to `CCOc1ccccc1C(=O)Nc1cc(Cl)ccc1Cl`, the growth inhibition in assay [1] was 6.8%; in assay [2], -18.1%; in assay [3], -7.45%; in assay [4] it was -4.8%; in assay [5] it was -15.1%; in assay [6], 2.85%.
As for `NC(=O)COC(=O)c1c(Cl)nc2sccn12`, the growth inhibition is 7.55% in assay [1]; 5.1% in assay [2]; -13.9% in assay [3]; 4.75% in assay [4]; 24.6% in assay [5]; 19.1% in assay [6].
